This note sets out measurements from PubChem BioAssay AID485317 (Broad Institute, 2010).

Each structure is given as a SMILES string. The campaign covered roughly 290,000 compounds. About 11,000 (3.8%) were called active.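 The calls were made as follows: active = mean replicate inhibition above about 79%, with every replicate also reaching it (limit read from the data); inconclusive = only one of the two criteria met; inactive = mean below limit and not every replicate reaching it.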 The sample as a whole holds a higher share of actives than the screen did.

Chain of FAD-linked sulfhydryl oxidase ALR (Homo sapiens) (P55789 whole entry, looked up): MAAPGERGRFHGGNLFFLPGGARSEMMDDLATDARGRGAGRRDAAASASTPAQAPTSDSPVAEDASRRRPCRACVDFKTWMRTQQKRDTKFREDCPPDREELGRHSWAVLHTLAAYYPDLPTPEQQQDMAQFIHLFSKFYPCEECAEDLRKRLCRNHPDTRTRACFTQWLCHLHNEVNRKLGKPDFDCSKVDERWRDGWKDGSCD

This experiment concerns the target FAD-linked sulfhydryl oxidase ALR (Homo sapiens) (UniProt P55789). Briefly: ALR-catalysed DTT oxidation blockers – biochemical, H2O2 detection, HRP-luminol luminescence, single point, primary screen (AID 485317). To be noted: purified ALR, active compounds read high, concentration not given here.
Consider `Cc1ccc(OCc2nc3ccccc3n2C)cc1`, for which the inhibition was -6.95% (inactive).

`CCCCN(CC)CCCNC(=O)c1ccc(CSc2nc3ccncc3[nH]2)cc1`: the inhibition was 98.4% (active).

Turning to `CC(C)=C1SC(N2CCN(c3cccc(C)c3)CC2)=NC1=O`, the inhibition is 4.81% (inactive).

As for `CC(C)C[C@H](NC(=O)N1CCn2c1nc1ccccc12)C(=O)NC1CC1`, the inhibition is -10.7% (inactive).

As to `O=C(N/C(=C\c1ccc(O)cc1)C(=O)N1CCCCC1)c1ccccc1`, the inhibition is 99% (active).

With `CC1CN(C(=O)c2ccc([N+](=O)[O-])s2)CC(C)O1` (stereo not drawn), the inhibition is -91.3% (inactive).

On to `Cc1ccc(NC2CCCN(C(=O)CCc3cn[nH]c3)C2)cc1C` (stereo not drawn), for which the inhibition was 98.7% (active).

For `COc1cc(SC)ccc1C(=O)NNC(=O)C1COc2ccccc2O1` (stereo not drawn), the inhibition was 0.292% (inactive).

For `COc1ccc(-c2nn(-c3ccccc3)cc2CN2CCCO2)c(F)c1`, the inhibition is 83.5% (active).

Regarding `O=C(/C=C/c1ccc([N+](=O)[O-])cc1)NCCSCc1ccco1`, the inhibition is 98.4% (active).

For `COc1cccc(CNC(=O)COC(=O)CN2C(=O)NC3(CCCCC3C)C2=O)c1` (stereo not drawn), the inhibition was 2.16% (inactive).

For `CCOC(=O)c1cc(Sc2ccccc2N)cc(C(=O)OCC)n1`, the inhibition was -11.9% (inactive).

Consider `CN1CCN(C(=O)c2ccc(-c3ccc(Br)cc3)o2)CC1`, for which the inhibition was 6.66% (inactive).

In the case of `COc1ccc(N2CCN(C(=O)CCNC(=O)c3ccc(Br)cc3)CC2)cc1`, the inhibition is -0.657% (inactive).

With `COc1ccc(CNC(=O)Cc2ccc(-c3ccccc3)cc2)cc1OC`, the inhibition was -4.45% (inactive).

On to `N#Cc1ccsc1NC(=O)CN1CCCCC1`, for which the inhibition is 3.1% (inactive).

Turning to `CC1CCCCC1NC(=O)COc1ccc(C#N)cc1` (stereo not drawn), the inhibition is 0.208% (inactive).

On to `C/C(N)=C(/C#N)C(=O)COC(=O)CNS(=O)(=O)c1ccc(C)cc1`, for which the inhibition was -12.8% (inactive).

With `CCN1C(=O)c2cccc3c(N)ccc1c23`, the inhibition is 99.2% (active).

Regarding `Cc1cc(C(=O)O)ccc1[N+](=O)[O-]`, the inhibition was -8.6% (inactive).

Take `Cc1c(NC(=O)C(C)OC(=O)c2c3c(nc4ccccc24)CCC(C)C3)c(=O)n(-c2ccccc2)n1C` (stereo not drawn): the inhibition is 18% (inactive).

Turning to `CC(OC(=O)c1ccc2noc(-c3ccccc3)c2c1)C(N)=O` (stereo not drawn), the inhibition is 2.68% (inactive).

Consider `O=C(NCCc1ccc(C(F)(F)F)cc1)c1ccc2c(c1)OCO2`, for which the inhibition is -2.72% (inactive).

Consider `COc1ccccc1CNS(=O)(=O)c1cc2c3c(c1)CCC(=O)N3CCC2`, for which the inhibition was -0.847% (inactive).

For the molecule `CCN(C(=O)CSc1nc2ccccc2n1CC)C1CCS(=O)(=O)C1` (stereo not drawn), the inhibition is 9.23% (inactive).

With `COc1cc(C(=O)NCC(c2ccco2)N2CCCC2)ccc1OCc1ccccc1` (stereo not drawn), the inhibition is -2.39% (inactive).

Regarding `O=C(NNC1CC(=O)N(c2cccc(Cl)c2)C1=O)c1cccnc1` (stereo not drawn), the inhibition is 11.7% (inactive).

Consider `CC(OC(=O)c1ccc(Cl)cc1O)C(=O)NCCC1=CCCCC1` (stereo not drawn), for which the inhibition was -2.95% (inactive).

Turning to `C[C@H](NS(=O)(=O)c1ccc(Cl)cc1)C(=O)OCC(=O)N1CCOCC1`, the inhibition was -3.05% (inactive).

As for `Cc1cc(C(=O)OCC(=O)N2C(C)CCCC2C)c2ccccc2n1` (stereo not drawn), the inhibition is -5.22% (inactive).

Regarding `CC(=O)c1ccc(NC(=O)CSc2nc3ccccc3c(=O)n2CCCN2CCOCC2)cc1`, the inhibition was 23.1% (inactive).

`CCN(CC)c1ccc(/C=N/Nc2nc(C)cc(=O)[nH]2)cc1`: the inhibition was 99.1% (active).

Consider `O=C(Nc1cccc(S(=O)(=O)NC2=NCCC2)c1)c1ccc(F)cc1F`, for which the inhibition was -7.53% (inactive).

Take `O=C1Nc2ccccc2/C1=C/c1ccnc2ccccc12`: the inhibition was -5.03% (inactive).

In the case of `O=C(COC(=O)c1cccc(Cl)c1)NC1CCCCCCC1`, the inhibition was -2.57% (inactive).

`O=c1c2c(nc3n1CCCCC3)sc1c(O)cccc12`: the inhibition was 94.5% (active).

As to `COc1cc(/C=N/O)cc(Br)c1OCc1cccc(Cl)c1`, the inhibition is -0.717% (inactive).

Take `N#CC1(NC(=O)COC(=O)Cc2n[nH]c(=O)c3ccccc23)CCCCC1`: the inhibition was -18.6% (inactive).

As for `CCn1c2ccccc2c2cc(NC(=O)C/C(C)=N/NC(=O)c3ccccc3N)ccc21`, the inhibition is -1.26% (inactive).

As for `CC(=O)Nc1ccc(S(=O)(=O)Nc2ccc(N3CCCCC3)cc2)cc1`, the inhibition is 99.4% (active).

With `O=C(NCc1ccncc1)c1ccc(NS(=O)(=O)c2cccc([N+](=O)[O-])c2)cc1`, the inhibition is -17.6% (inactive).

In the case of `CCOc1ccc(CC(=O)NCCS(=O)(=O)N2CCN(c3ccccc3)CC2)cc1`, the inhibition is -1.48% (inactive).

For the molecule `Cc1ccc(Nc2ncnc3c2cnn3C)c(C)c1`, the inhibition is -4.69% (inactive).

With `O=C(C1CCC(=O)N(C2CC2)C1)N1CCN(c2ccc(Cl)cc2)CC1` (stereo not drawn), the inhibition is 96.7% (active).

As for `Cc1cc(C)c(OCC(=O)N/N=C/c2ccco2)c(C)c1`, the inhibition is -5.47% (inactive).

In the case of `Cc1ccc(C(=O)NC2CCCC(C)C2C)cc1S(=O)(=O)N1CCCCC1` (stereo not drawn), the inhibition was -6.06% (inactive).

Regarding `O=C(COC(=O)c1ncc(Cl)c(Cl)c1Cl)NNC(=O)c1ccccc1`, the inhibition is 8.83% (inactive).

In the case of `C/C(CC(=O)Nc1ccc(N(C)C)cc1)=N\NC(=O)c1ccccc1F`, the inhibition was 87.2% (active).

As for `Nc1nnc(SCC(=O)NCC(=O)Nc2ccc(F)c(F)c2F)s1`, the inhibition was 1.09% (inactive).

For `CC1O[C@H](OC2C(COC3OC(CO)C(O)[C@H](O)C3O)OC(OC3CC[C@]4(C)C(CC[C@@]5(C)[C@@H]4C=C[C@]46OC[C@@]7(CCC(C)(C)C[C@H]74)C(O)C[C@@]56C)C3(C)C)C(O)C2O)C(O)C(O)C1O` (stereo partly drawn), the inhibition is -3.57% (inactive).

`CCOC(=O)C1CCCN(C(=O)CSc2nnc3nc(C)cc(C)n23)C1` (stereo not drawn): the inhibition is -0.482% (inactive).

Regarding `CC(C)Nc1nnc(SCC(=O)/C=C2\N(C)c3ccccc3C2(C)C)s1`, the inhibition was -3.17% (inactive).

`CC(C)c1ccc(NC(=O)C2CCCN(S(=O)(=O)c3cccnc3)C2)cc1` (stereo not drawn): the inhibition was 1.01% (inactive).

As to `O=C1N[C@@H](c2ccccc2)COC(=O)[C@H](Cc2ccc(F)cc2)C/C=C\C[C@@H]1CC(=O)N(CCO)Cc1ccccc1`, the inhibition is -1.44% (inactive).

Regarding `COc1ccc2c(c1)CCNC2Cc1ccc(OC)c(O)c1` (stereo not drawn), the inhibition was 22% (inactive).

Consider `CC(C)(C)n1nc(Cc2cccc3ccccc23)c(C#N)c1N`, for which the inhibition was -16.1% (inactive).

For `C=CCn1c(CSc2nc3ccccc3s2)nnc1SCC(=O)NCc1ccco1`, the inhibition was 60.8% (inactive).

Consider `CCS(=O)(=O)N1Cc2ccccc2CC1C(=O)Nc1nc2ccc(F)cc2s1` (stereo not drawn), for which the inhibition is 97.9% (active).

Turning to `COc1ccc(-c2ccc(CCC(=O)O)n2NC(=O)c2ccc(C(C)(C)C)cc2)cc1`, the inhibition is 98.4% (active).

As for `COCCCNC(=O)CC1C[C@H](C(=O)N2CCCCC2)[C@@]2(CCc3ccccc3)c3[nH]c4ccccc4c3CCN2C1=O` (stereo partly drawn), the inhibition was -3.65% (inactive).

With `CCCCn1c(N)c(N(CC(C)C)C(=O)C2CSC3(C)CCC(=O)N23)c(=O)[nH]c1=O` (stereo not drawn), the inhibition is -0.99% (inactive).

For the molecule `CCOc1ccc(NS(=O)(=O)c2ccc(C(=O)NCC(c3ccccc3OC)N3CCCC3)cc2)cc1` (stereo not drawn), the inhibition is 0.447% (inactive).

Turning to `O=C(CCOc1ccccc1)NCc1ccccc1`, the inhibition is -6.56% (inactive).

In the case of `S=c1[nH]nc(-c2cc(-c3ccsc3)n[nH]2)n1-c1ccccc1`, the inhibition was 67.2% (inactive).

`O=C(Cn1c(=O)sc2ccccc21)Nc1nc2c(s1)CCCC2`: the inhibition is 42.4% (inactive).

Regarding `CC1(NC(=O)CCS(=O)(=O)c2ccc(Cl)cc2)CCS(=O)(=O)C1` (stereo not drawn), the inhibition is -4.01% (inactive).

For `CC1CCN(C(=O)/C(=C\c2ccccc2)NC(=O)c2ccccc2)CC1`, the inhibition was 8.11% (inactive).

As to `COc1cc(C(=O)NCC(=O)N2CC=C(c3ccccc3)CC2)cc(OC)c1OC`, the inhibition was 3.4% (inactive).

As to `COc1cc(C(=S)N2CCOCC2)ccc1O`, the inhibition was -6.46% (inactive).

On to `COc1ccc(-c2nc3cnccn3c2NC2CCCCC2)cc1-c1cccc(Cl)c1`, for which the inhibition was 3.7% (inactive).

For the molecule `CNC[C@@H]1Oc2c(NS(C)(=O)=O)cccc2C(=O)N([C@@H](C)CO)C[C@H]1C`, the inhibition is 6.23% (inactive).

`O=C(CCc1ccccc1F)N1CCN(c2ccccc2)CC1`: the inhibition is 88% (active).

As to `COc1ccc(NC(=O)/C(Cl)=C(/Cl)S(=O)Cc2ccc(C)cc2)cn1` (stereo not drawn), the inhibition was 99.1% (active).

Take `Cc1ccc(S(=O)(=O)NC[C@H]2O[C@@H](n3cnc4c(N)ncnc43)[C@H](O)[C@@H]2O)s1`: the inhibition is 1.77% (inactive).

Consider `CCC(=O)Nc1ccc(C(=O)CSc2nnc(CNc3ccc(Cl)cc3)o2)cc1OC`, for which the inhibition is 0.831% (inactive).

Turning to `O=C(OCC(=O)N1CCCCCC1)c1ccc(Br)c(S(=O)(=O)N2CCOCC2)c1`, the inhibition is -8.29% (inactive).

As to `O=C(/C=C/c1ccccc1)Oc1coc(CSc2ncccn2)cc1=O`, the inhibition was 97.4% (active).

In the case of `Cn1c(-c2sc3cc(C(F)(F)F)cnc3c2-c2ccccc2)n[nH]c1=S`, the inhibition is 96.3% (active).

In the case of `O=C(CSc1ncn[nH]1)Nc1ccc(Br)cc1Br`, the inhibition was -5.94% (inactive).

In the case of `Cc1ccc(C)c(OCCC(=O)Nc2cccc(S(=O)(=O)N3CCCC3)c2)c1`, the inhibition is -0.0535% (inactive).

For the molecule `COc1ccc(-c2cc(C(=O)Nc3ccccc3O)c3ccccc3n2)cc1`, the inhibition is -22.7% (inactive).

For `CCOc1ccc(C(=O)Nc2ccc(S(=O)(=O)NCC3CCCO3)cc2)cc1OCC` (stereo not drawn), the inhibition was 1.23% (inactive).

With `COc1ccccc1C1=CC(=O)C[C@H](c2ccc(F)cc2)C1`, the inhibition is -1.43% (inactive).

For `Cc1ccc2nc(-c3ccncc3)cc(C(=O)Nc3ccncc3)c2c1`, the inhibition is -3.42% (inactive).

As to `O=C(COC(=O)c1ccc([N+](=O)[O-])o1)NC12CC3CC(CC(C3)C1)C2`, the inhibition was -29.8% (inactive).

For `O=C(CCNC(=O)c1ccccc1)NN=Cc1ccc(Br)o1`, the inhibition was -2.22% (inactive).

With `CCOC(=O)c1c(C)[nH]c(C(=O)OCC(=O)c2ccc(OC)cc2OC)c1C`, the inhibition was -8.98% (inactive).

Regarding `O=C(NN=C1CCC(=NNC(=O)c2cccnc2)CC1)c1cccnc1`, the inhibition is 99.1% (active).

In the case of `COCCn1c(C)cc(C(=O)COC(=O)CNC(=O)c2ccco2)c1C`, the inhibition was 0.463% (inactive).

As to `Clc1ccc(-c2csc(-c3ccncc3)n2)cc1`, the inhibition was -4.48% (inactive).

Consider `O=C(CSCc1ccccc1)Nc1ccccc1`, for which the inhibition was -3.32% (inactive).

As for `Cc1ccc(S(=O)(=O)Nc2ccc(F)c(S(=O)(=O)N3CCOCC3)c2)cc1`, the inhibition is -9.01% (inactive).

As to `COc1ccc(N2CCN(C(=O)/C(C#N)=C/c3ccccc3)CC2)cc1`, the inhibition was 33.6% (inactive).
